Values without a mark were called inactive. The rule behind the calls is not given here.

A short description of this test: compounds altering viability of human ES cells (AID 493140).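 Note: cells exposed to compounds for four days before counting.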 Conditions: human embryonic stem cell survival screen; hits give high values.
As for `CCCCC[C@H](O)/C=C/C=C\C=C\[C@@H](O)C/C=C\CCCC(=O)O`, the survival was 135.
On to `CC1O[C@@H](OC2/C=C/C=C/C=C/C=C/C[C@@H](C)OC(=O)/C=C/[C@H]3O[C@@H]3C[C@H](O)C[C@]3(O)C[C@H](O)[C@@H](C(=O)O)[C@H](C2)O3)C(O)C(N)[C@@H]1O` (stereo not given in full), for which the survival was 28.2.
On to `CCCCC[C@H](O)/C=C/C=C\CCCCCCCCCC(=O)O`, for which the survival is 73.3.
`CO/N=C(/C(=O)N[C@@H]1C(=O)N2C(C(=O)[O-])=C(C[N+]3(C)CCCC3)CS[C@H]12)c1csc(N)n1`: the survival is 5.92.
Regarding `CCCCC[C@H](O)/C=C/[C@H]1OC(=O)C[C@H](O)[C@@H]1C/C=C\CCCC(=O)O`, the survival is 110.

Source of the values: PubChem BioAssay.
